HTT-AS promoter: Primary qHTS for Identification of Small Molecule Activators of Huntingtin-Antisense Promoter Activity; HEK293 HTT-AS promoter firefly luciferase reporter, 24 h; response scale: percent change from vehicle, -100% = no light; Potency, µM (series often up to 57.5 µM), inactives show at the highest dose activity change, positive = activation, usual class: activators; hit rate 0.24% among 48,000; note: potency is the fitted concentration of half-maximal effect; nearly all actives have a fitted effect of over 55% in size
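Luminescence was read after Dual-Glo reagent and a 10 min room-temperature incubation. Values were normalized to vehicle (0% activity) and zero RLU (-100% activity). Reporter HEK293 cells had been exposed to compounds (up to 57.5 uM final) for 24 h.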
GPR32 ag: qHTS for Agonists of Human Resolvin D1 Receptor DRV1; activation, % at 76.9 µM; hit rate 2.5% among 48,000; CHO-K1 GPR32 beta-arrestin PathHunter luminescence, 90 min; zero percent set by DMSO-only wells; Probable G-protein coupled receptor 32 (Homo sapiens), O75388;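 active = activation of at least 60% and not above a set upper limit, about 1 call in 100 departs from these limits; inconclusive = activation of 40% to 60%, or above that upper limit; inactive = activation under 40%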; note: 0% is about no effect
Target sequence (O75388 whole entry, looked up): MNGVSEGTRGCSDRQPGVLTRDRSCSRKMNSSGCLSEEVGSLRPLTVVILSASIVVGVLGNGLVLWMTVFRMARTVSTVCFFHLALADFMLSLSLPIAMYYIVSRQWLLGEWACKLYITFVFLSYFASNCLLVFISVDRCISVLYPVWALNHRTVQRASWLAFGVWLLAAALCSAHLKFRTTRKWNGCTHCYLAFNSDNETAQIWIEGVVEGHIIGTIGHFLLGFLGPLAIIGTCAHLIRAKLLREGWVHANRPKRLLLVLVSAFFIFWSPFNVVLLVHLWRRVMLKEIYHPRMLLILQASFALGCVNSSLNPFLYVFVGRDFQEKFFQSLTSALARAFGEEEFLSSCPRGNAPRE
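Using DMSO wells as EC0, agonist-induced signal was taken as chemiluminescence from beta-Gal reconstituted upon beta-arrestin recruitment to GPR32 in CHO-K1 cells after 90 min compound treatment.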
HTT promoter inh: Primary qHTS for Identification of Small Molecule Inhibitors of Huntingtin Promoter Activity; Potency, µM (series often up to 57.5 µM), inactives show at the highest dose activity change, negative = inhibition, hits mostly inhibitors; AID 1508623, 2021; hit rate 0.93% among 48,000; HEK293 HTT promoter firefly luciferase reporter, 24 h; note: potency is the fitted concentration of half-maximal effect; nearly all actives have a fitted effect of over 50% in size
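HEK293 Fluc reporter, 2,500 cells/well, 24 h pre-culture; cpds up to 57.5 uM final, 24 h 37 degrees C; Dual-Glo, 10 min RT; normalized vehicle = 0%, zero RLU = -100%.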
NTMT1 inhibitor: Primary qHTS for Inhibitors of N-terminal methyltransferase 1 (NTMT1): MTaseGlo Assay. NTMT1 MTase-Glo SAH luminescence, purified enzyme. Potency, µM (top dose mostly 114 µM), without a hit: top-dose activity change, negative = inhibition, actives largely listed as inhibitors. hit rate 2.5% among 59,000. AID 1645870, 2021;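 note: potency is the fitted concentration of half-maximal effect; plate controls were DMSO vehicle for no effect and no enzyme for full effect; nearly all actives have a fitted effect of over 65% in size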
SKOV3 invasion: Primary qHTS assay for Inhibitors of ovarian cancer metastasis using an organotypic tumor microenvironment (TME) model; SKOV3ip1-GFP adhesion/invasion on 3D omental model, fluorescence; Potency, µM (titrated, usually from 45.8 µM), inactives show at the top dose activity change, negative = inhibition, most hits filed as inhibitors; hit rate 0.1% among 46,000;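 note: potency is the fitted concentration of half-maximal effect; plate controls were DMSO wells for no effect and tomatine positive control wells for full effect; nearly all actives have a fitted effect of over 65% in size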
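qHTS, 4-pt dose (0.36-46 umol/L); SKOV3ip1-GFP, 1,200 cells/well, no FBS; primary omental fibroblast/mesothelial co-culture 48 h pre-grown; 2 h RT + 16 h 37 C; PBS wash, 4% PFA; GFP count 488/509 nm.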
* = called active by the depositor; i = inactive; u = inconclusive; x = not tested or not shown; ! = not active in a repeat; [ ] = another dose, or the depositor's remark. Shown are actives, neighbours in structure and some others; about 4.5% of the full set was active somewhere. Unless noted, calls come from the whole dose curve; as a rule, active = well fitted curve in the direction sought with a large enough effect; inconclusive = small, poorly fitted or top-dose-only effect, or another doubt; inactive = no such curve, though single readings can be large; an effect the other way counts as inactive or inconclusive.

SMILES	HTT-AS promoter	GPR32 ag	HTT promoter inh	NTMT1 inhibitor	SKOV3 invasion
CCOC(=O)CSc1nnc(-c2ccc(OC)cc2)o1	x	-6	x	x	40%
Cc1oc(-c2ccccc2)nc1CCC(=O)c1ccc(CC2SC(=O)NC2=O)cc1 (stereo not given)	-28%	74*	-13%	35%[57.5 µM]	x
COc1ccc(OC)c(NC(=O)Cn2ccn(-c3ccc(F)cc3)c(=O)c2=O)c1	-9%	-8	-23%	89µM*	3%
Cc1ccc(OCC(=O)Nc2ccc(Cl)c(-c3nc4ncccc4o3)c2)cc1C	22%	36	5%	5%	i
O=C(Cc1ccc(F)cc1)NCCc1csc(-c2cccc(F)c2)n1	-18%	103*	u	9%	8%
Cc1ccc(NC(=O)c2ccc(F)c(S(=O)(=O)N3CCc4ccccc4C3)c2)cc1F	-28%	-3	u	12%	i
CC[C@]1(O)CC2CN(CCc3c([nH]c4ccccc34)[C@@](C(=O)OC)(c3cc4c(cc3OC)N(C)[C@H]3[C@@](O)(C(=O)OC)[C@H](OC(C)=O)[C@]5(CC)C=CCN6CC[C@]43[C@@H]65)C2)C1 (stereo not given in full)	x	x	x	45µM*!	x
C#Cc1cccc(Nc2nc3cc(C(=O)O)ccc3c3cncnc23)c1	x	x	x	25µM*	x
CCC1Sc2ccccc2N(CC(=O)NCc2ccc(C)cc2)C1=O (stereo not given)	10%	-9	15%	6%	i
NC(=O)c1cc(S(=O)(=O)N2CCN(c3ccc(F)cc3)CC2)cs1	-10%	24	u	-8%	3%
COc1ccccc1-c1cc2nc(C)c(CCC(=O)NCCc3ccc(SC)cc3)c(C)n2n1	-74%	-16	20µM*	-1%	-5%
CCN(CC)c1ncnc2c1cnn2-c1cc(Cl)ccc1C	6%	72*	-16%	1%	-8%
COc1ccc(NC(=O)c2c(NCc3ccc(OC)c(OC)c3OC)sc3c2CCC3)c(OC)c1	-13%	-17	-16%	-11%	2%
CCCCC(CC)CN=C(N)NC(N)=NCCCCCCN=C(N)NC(N)=NCC(CC)CCCC (stereo not given)	-77%	1	u	3.2µM*	x
NC(=O)Cn1c(=O)n(CCCCCC(=O)NCc2ccccc2)c(=O)c2sccc21	5%	-7	-10%	2%	4%
CCOc1ccc(CCNC(=O)CCCc2cc(-c3ccc(OCC)cc3)on2)cc1	-78%	17	0.32µM*	-3%	29%
CN1C(=O)c2ccccc2Sc2ccc(NC(=O)N3CCN(c4ccccc4)CC3)cc21	-62%	0	25µM*	7%	-30%
Cc1cc2c(s1)c1cnn(Cc3ccc(C)c(F)c3)c(=O)c1n2C	x	x	x	79µM*	x
CCOc1ccc(-c2nc(CSCC(=O)N3CCN(c4ccc(F)cc4)CC3)c(C)o2)cc1	-6%	-14	-17%	0%	1%
O=C(NCCc1csc(-c2ccc(F)cc2)n1)c1cccc(F)c1	-28%	66*	u	-7%	-4%
O=C(Nc1cccc(C(F)(F)F)c1)c1cccc(C(=O)Nc2cccc(C(F)(F)F)c2)c1	-31%	u	-24%	21%	-3%
c1ccc(N2CCN(c3ncnc4c3nc3n4CCCC3)CC2)cc1	-65%	u	13µM*	0%	16%
CCOc1ccc(NC(=O)c2ccc3c(c2)CCN3S(=O)(=O)CC)cc1	-30%	67*	u	14%	-7%
CCc1ccc(NC(=O)Cn2c(=O)oc3cc(S(=O)(=O)N4CCCCCC4)ccc32)cc1	-49%	22	u	0%	-8%
Cc1ccc(C2C=C(c3ccccc3)Nc3nc(NS(=O)(=O)c4ccc(C)cc4)nn32)cc1 (stereo not given)	-11%	94*	-3%	-24%	u
COc1cccc(Cn2nc(SC)c(S(=O)(=O)c3ccccc3)c2N(C(C)=O)C(C)=O)c1	-29%	u	-28%	2%	i

Screening results as filed in PubChem.
